Assay outcomes as filed in PubChem BioAssay.
Compounds with a hit are over-represented: about 4.7% of the library has one in this group of screens.
RecA splice inh – Mtb RecA intein splicing inhibition | cell-free RecA intein splicing, fluorescence | inhibition, % (test concentration not listed) | hit rate 0.75% among 290,000 | AID 2221; in the data active = inhibition above about 30%
FBA Mtb inh – inhibits M. tuberculosis FBA enzyme; P9WQA3; purified M. tuberculosis FBA, fluorescence read-out; inhibition, % at 1 µM; hit rate 2.3% among 360,000; in the data active = inhibition above about 27%
CCHF vOTU inh-1 – blocks the CCHF virus ovarian tumor domain protease; inhibition, % at 11.5 µM; AID 651958; CCHFV vOTU protease, Pep-AMC fluorescence; hit rate 0.55% among 370,000
GDH-TPI counter-1 – GDH-TPI coupled enzyme inhibition counter-screen; GDH-TPI coupled enzyme counterscreen, NADH absorbance; inhibition, % at 4.8 µM; hit rate 1.2% among 360,000
DUSP3 inh – blocks human VHR1 dual specificity phosphatase; recombinant VHR phosphatase, pNPP absorbance; inhibition, % at 13.3 µM; P51452; hit rate 0.52% among 290,000; in the data active = inhibition above about 50%
Target sequence (P51452 whole entry, looked up): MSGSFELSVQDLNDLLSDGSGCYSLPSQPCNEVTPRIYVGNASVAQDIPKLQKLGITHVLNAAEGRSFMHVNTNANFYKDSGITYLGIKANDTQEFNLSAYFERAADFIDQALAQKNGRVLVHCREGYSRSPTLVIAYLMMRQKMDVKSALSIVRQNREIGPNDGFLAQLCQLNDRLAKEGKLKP
SARS 3CLpro inh-1 – SARS-CoV 3CLpro protease inhibition. P0C6X7. recombinant SARS-CoV 3CLpro, quenched FRET peptide cleavage. inhibition, % at 6 µM. hit rate 0.14% among 290,000. AID 1706; in the data active = inhibition above about 12%
SARS 3CLpro inh-2 – confirmation of SARS coronavirus 3C-like protease inhibitors. AID 1879. hit rate 36% among 380. shares compounds with SARS 3CLpro inh-1. QFRET protease activity assay, 3CLpro. inhibition, % at 6 µM; in the data active = inhibition above about 13%
GFP chromo cs – counter-screen GFP chromophore formation inhibition; EC50, µM; shares compounds with RecA splice inh; cell-free GFP chromophore formation, fluorescence; hit rate 83% among 2,100; call rule not given here
Mtb FBA confirm – Mtb FBA inhibition, confirmed | shares compounds with FBA Mtb inh | purified M. tuberculosis FBA, fluorescence read-out | inhibition, % at 1 µM | hit rate 78% among 5,600 | AID 651616; in the data active = inhibition above about 27%
GDH-TPI counter-2 – inhibits GDH-TPI coupling enzymes, flagging Mtb FBA hits; shares compounds with FBA Mtb inh; GDH-TPI coupled enzyme counterscreen, fluorescence; inhibition, % at 1 µM; hit rate 81% among 5,600; AID 652141; in the data active = inhibition above about 10%
CCHF vOTU inh-2 – CCHFV vOTU protease inhibition, confirmation; shares compounds with CCHF vOTU inh-1; Recombinant CCHFV vOTU, Pep-AMC fluorescence; inhibition, % at 11.5 µM; hit rate 17% among 1,900; AID 686976
Large screens that a line does not name were inactive (follow-up assays come after a bar, where shown). Rule as the data show it, unless noted: active = inhibition above about 30%; inactive = the rest.

Cc1ccc(S(=O)(=O)N(C)C)cc1NC(=O)COC(=O)c1ccc(Cl)cc1	none
Cc1ccccc1NC1=C/C(=N\S(=O)(=O)c2ccc(C(=O)O)cc2)c2ccccc2C1=O	RecA splice inh 96.0, CCHF vOTU inh-1 107.5, SARS 3CLpro inh-1 15.8 | SARS 3CLpro inh-2 inactive | GFP chromo cs 10.7 | CCHF vOTU inh-2 101.2
CC(C)(C)[C@H](NC(=O)c1ccc(N)c(Cl)c1)C(=O)N1CCC[C@H]1C(=O)N[C@H](C#N)CC(=O)O	none (no result: RecA splice inh, DUSP3 inh, SARS 3CLpro inh-1)
COC(=O)C1=C(C)N(CC(C)C)C(=S)NC1c1ccc(Cl)cc1 (stereo unspecified)	none (no result: RecA splice inh, FBA Mtb inh, GDH-TPI counter-1, DUSP3 inh, SARS 3CLpro inh-1)
NS(=O)(=O)c1ccc(N/C=C\C(=O)c2cccc3ccccc23)cc1	none
CCc1nnc(NS(=O)(=O)c2ccc(NC(=O)/C=C/c3ccccc3Cl)cc2)s1	CCHF vOTU inh-1 35.3, SARS 3CLpro inh-1 13.1 | SARS 3CLpro inh-2 inactive | CCHF vOTU inh-2 inactive
COc1ccc(/C=C2\SC(=O)N(CCNC(=O)C3CC4C=CC3C4)C2=O)cc1 (stereo unspecified)	none
CC1CC(C)CN(S(=O)(=O)c2ccc(NC(=O)CN3C(=O)NC(C)(c4ccccc4)C3=O)cc2)C1 (stereo unspecified)	none
CS(=O)(=O)c1ccc(C(=O)OCC(=O)NC23CC4CC(CC(C4)C2)C3)cc1[N+](=O)[O-]	RecA splice inh 32.1 | GFP chromo cs inactive
O=C1NC[C@H](CCCCN2CCN(CCC3CCCCC3)C(=O)C2=O)N(CC2CCCCC2)C1=O	none (no result: RecA splice inh, FBA Mtb inh, GDH-TPI counter-1, DUSP3 inh, SARS 3CLpro inh-1)
N#Cc1c(-c2ccccc2)nc(SCC(=O)Nc2ccc(OC(F)(F)Cl)cc2)[nH]c1=O	CCHF vOTU inh-1 31.1, SARS 3CLpro inh-1 16.2 (no result: DUSP3 inh) | SARS 3CLpro inh-2 inactive | CCHF vOTU inh-2 inactive
O=C1NCCCC1C(=O)Nc1ccccc1C(F)(F)F (stereo unspecified)	none
O=C(CCNc1cccc(F)c1)c1cccc([N+](=O)[O-])c1	RecA splice inh 32 | GFP chromo cs inactive
Cc1ccc(SC2=C(Sc3ccc(C)cc3)C(=O)c3ccccc3C2=O)cc1	none | SARS 3CLpro inh-2 inactive
Cc1c(C(=O)N2CCCC2)sc(NC(=O)c2ccccc2)c1C#N	none
Nc1ncc(Br)cc1S(=O)(=O)Nc1cc(C(F)(F)F)cc(C(F)(F)F)c1	CCHF vOTU inh-1 31.8, SARS 3CLpro inh-1 22.6 | SARS 3CLpro inh-2 15.2 | CCHF vOTU inh-2 inactive
CCOc1ccc(S(=O)(=O)N(C)CC(=O)N2CCN(CC)CC2)cc1	none
CC[n+]1ccc2cc(OC)c(OC)cc2c1Cc1ccc(OC)c(OC)c1	RecA splice inh 50.6 (no result: CCHF vOTU inh-1) | GFP chromo cs inactive
Cc1cc(=O)oc2cc(NC(=O)Cc3ccccc3[N+](=O)[O-])ccc12	FBA Mtb inh 63.1, SARS 3CLpro inh-1 17.2 (no result: RecA splice inh) | SARS 3CLpro inh-2 13.1 | Mtb FBA confirm 29.5 | GDH-TPI counter-2 18.6
Cc1cccc(-n2nc(C)c3c(C(=O)O)cc(-c4cccs4)nc32)c1	FBA Mtb inh 61.7, SARS 3CLpro inh-1 12.7 | SARS 3CLpro inh-2 inactive | Mtb FBA confirm 149.2 | GDH-TPI counter-2 134.7
Cc1cc2nc(-c3ccc(SCC(=O)NC(C)C)nc3)[nH]c2cc1C	none (no result: FBA Mtb inh, CCHF vOTU inh-1, GDH-TPI counter-1)
Cc1ccc(C2C3=C(CC(C)(C)CC3=O)Nc3onc(C)c32)cc1 (stereo unspecified)	FBA Mtb inh 46.1, SARS 3CLpro inh-1 14.9 | SARS 3CLpro inh-2 inactive | Mtb FBA confirm inactive | GDH-TPI counter-2 inactive
O=C(O)c1[nH]c2ccccc2c1C(c1cc(Br)ccc1O)c1c(C(=O)O)[nH]c2ccccc12	CCHF vOTU inh-1 34.9, SARS 3CLpro inh-1 13.6 (no result: RecA splice inh) | SARS 3CLpro inh-2 14.7 | CCHF vOTU inh-2 inactive
COc1ccc(CCNc2oc(Cc3ccccc3)nc2C#N)cc1OC	none
O=C(O)c1ccccc1NS(=O)(=O)c1ccc(NNC(=S)Nc2ccc(OC(F)F)cc2)c([N+](=O)[O-])c1	CCHF vOTU inh-1 69.6, SARS 3CLpro inh-1 12.5 | SARS 3CLpro inh-2 inactive | CCHF vOTU inh-2 64.7
